Laboratory results as given in the supplement of paper PMC3545927.
Some of the results follow. No count for the full screen is at hand.

Target: furin, P09958
Test: furin cleavage Z-score vs untreated control; higher = more cleavage, active = 3.5 or more, inactive = 1 or less, 8 variable residues between constant flanks
Experimental: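 Multiplexed peptide-cDNA fusion cleavage assay. 8-mer variable peptides flanked by constant Cys-Ala (N-term) and Ala-Gly-Asn-Ala-Ser-Ala-Ser-Ala (C-term) and conjugated to a cDNA oligonucleotide were bead-immobilised via the N-terminus. They were treated with purified furin at a 1:10 enzyme:substrate ratio in 50 mM HEPES pH 7.5, 1 mM CaCl2, 100 mM NaCl for 7.5, 15 or 30 min. Released cDNA was counted by next-generation sequencing, and log counts versus no-furin controls were lowess-adjusted and converted to robust Z-scores.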

furin, P09958, sequence (P09958 whole entry): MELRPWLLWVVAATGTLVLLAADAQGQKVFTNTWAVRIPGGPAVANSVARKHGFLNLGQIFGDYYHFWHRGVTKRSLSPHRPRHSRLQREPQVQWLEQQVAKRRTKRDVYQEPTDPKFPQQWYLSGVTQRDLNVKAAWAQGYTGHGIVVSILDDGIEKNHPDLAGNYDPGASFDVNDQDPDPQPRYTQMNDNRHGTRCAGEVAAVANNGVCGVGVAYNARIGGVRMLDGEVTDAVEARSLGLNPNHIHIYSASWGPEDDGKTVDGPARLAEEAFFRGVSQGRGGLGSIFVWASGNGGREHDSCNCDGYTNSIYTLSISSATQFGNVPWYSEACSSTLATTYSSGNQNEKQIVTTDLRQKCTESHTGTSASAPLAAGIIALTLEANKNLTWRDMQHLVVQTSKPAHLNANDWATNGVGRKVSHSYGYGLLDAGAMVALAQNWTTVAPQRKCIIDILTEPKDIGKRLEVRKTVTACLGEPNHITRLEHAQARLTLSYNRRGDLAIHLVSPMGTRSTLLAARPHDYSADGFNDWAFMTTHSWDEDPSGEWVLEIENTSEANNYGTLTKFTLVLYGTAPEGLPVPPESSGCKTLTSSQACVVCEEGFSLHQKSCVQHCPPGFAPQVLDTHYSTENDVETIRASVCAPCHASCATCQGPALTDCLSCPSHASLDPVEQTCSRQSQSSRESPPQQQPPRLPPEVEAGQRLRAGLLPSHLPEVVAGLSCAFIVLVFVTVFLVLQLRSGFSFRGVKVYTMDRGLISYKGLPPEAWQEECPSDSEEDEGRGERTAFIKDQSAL

## CAPEMEECSQAGNASASA [HC1799]
7.5 min
  furin cleavage Z-score: 0.387 (inactive)
15 min
  furin cleavage Z-score: 0.44 (inactive)
30 min
  furin cleavage Z-score: 0.854 (inactive)

## CARNVRFSDEAGNASASA [FS-2223]
7.5 min
  furin cleavage Z-score: 0.545 (inactive)
15 min
  furin cleavage Z-score: -0.141 (inactive)
30 min
  furin cleavage Z-score: -1.68 (inactive)

## CARERRWDRGAGNASASA [FS-2010]
7.5 min
  furin cleavage Z-score: -1.3 (inactive)
15 min
  furin cleavage Z-score: -0.408 (inactive)
30 min
  furin cleavage Z-score: 1.72

## CARYKRMVERAGNASASA [FS-2537]
7.5 min
  furin cleavage Z-score: 7.23 (active)
15 min
  furin cleavage Z-score: 7.48 (active)
30 min
  furin cleavage Z-score: 6.63 (active)

## CARERREVVRAGNASASA [FU3]
7.5 min
  furin cleavage Z-score: 10.2 (active)
15 min
  furin cleavage Z-score: 11.3 (active)
30 min
  furin cleavage Z-score: 10.9 (active)

## CARYKRKMTQAGNASASA [FS-1979]
7.5 min
  furin cleavage Z-score: -0.853 (inactive)
15 min
  furin cleavage Z-score: -0.612 (inactive)
30 min
  furin cleavage Z-score: -0.101 (inactive)

## CARYKRKSDEAGNASASA [FS-3177]
7.5 min
  furin cleavage Z-score: 5.32 (active)
15 min
  furin cleavage Z-score: 5.6 (active)
30 min
  furin cleavage Z-score: 5.8 (active)

## CARYKKAVFRAGNASASA [FS-3135]
7.5 min
  furin cleavage Z-score: 2
15 min
  furin cleavage Z-score: 0.2 (inactive)
30 min
  furin cleavage Z-score: 2.99

## CARERRDSGVAGNASASA [FS-2486]
7.5 min
  furin cleavage Z-score: -0.528 (inactive)
15 min
  furin cleavage Z-score: -0.224 (inactive)
30 min
  furin cleavage Z-score: 0.24 (inactive)

## CARERRDAGRAGNASASA [FS-2137]
7.5 min
  furin cleavage Z-score: 9.55 (active)
15 min
  furin cleavage Z-score: 10.7 (active)
30 min
  furin cleavage Z-score: 9.14 (active)

## CARERRRAAKAGNASASA [FS-2550]
7.5 min
  furin cleavage Z-score: 0.778 (inactive)
15 min
  furin cleavage Z-score: 0.314 (inactive)
30 min
  furin cleavage Z-score: 1.46

## CATTPCSGTWAGNASASA [HC1918]
7.5 min
  furin cleavage Z-score: 0.438 (inactive)
15 min
  furin cleavage Z-score: 1.03
30 min
  furin cleavage Z-score: 0.941 (inactive)

## CAAEEYVEIRAGNASASA [HC1204]
7.5 min
  furin cleavage Z-score: -0.657 (inactive)
15 min
  furin cleavage Z-score: 2
30 min
  furin cleavage Z-score: -1.07 (inactive)

## CAQIVGGVYLAGNASASA [HC175]
7.5 min
  furin cleavage Z-score: -0.135 (inactive)
15 min
  furin cleavage Z-score: -2.24 (inactive)
30 min
  furin cleavage Z-score: -1.9 (inactive)

## CAVVRCSMSYAGNASASA [HC2033]
7.5 min
  furin cleavage Z-score: 1.28
15 min
  furin cleavage Z-score: 0.684 (inactive)
30 min
  furin cleavage Z-score: -0.612 (inactive)

## CARENRSLFTAGNASASA [FS-2009]
7.5 min
  furin cleavage Z-score: 0.285 (inactive)
15 min
  furin cleavage Z-score: -0.333 (inactive)
30 min
  furin cleavage Z-score: -1.13 (inactive)

## CARYKRAGESAGNASASA [FS-2472]
7.5 min
  furin cleavage Z-score: 8.25 (active)
15 min
  furin cleavage Z-score: 10.6 (active)
30 min
  furin cleavage Z-score: 7.78 (active)

## CARERRADHVAGNASASA [FS-2330]
7.5 min
  furin cleavage Z-score: 1.39
15 min
  furin cleavage Z-score: 0.278 (inactive)
30 min
  furin cleavage Z-score: 2.34

## CARERRTLSVAGNASASA [FS-2661]
7.5 min
  furin cleavage Z-score: 0.891 (inactive)
15 min
  furin cleavage Z-score: 2.33
30 min
  furin cleavage Z-score: 3.01

## CARERRGPATAGNASASA [FS-2487]
7.5 min
  furin cleavage Z-score: -1.34 (inactive)
15 min
  furin cleavage Z-score: 0.671 (inactive)
30 min
  furin cleavage Z-score: -0.709 (inactive)

## CARERRDVQRAGNASASA [FS-1696]
7.5 min
  furin cleavage Z-score: 10.6 (active)
15 min
  furin cleavage Z-score: 13.2 (active)
30 min
  furin cleavage Z-score: 9.38 (active)

## CARERRDLFTAGNASASA [FS-2659]
7.5 min
  furin cleavage Z-score: 5.35 (active)
15 min
  furin cleavage Z-score: 8.1 (active)
30 min
  furin cleavage Z-score: 7.97 (active)

## CARERRRLMSAGNASASA [FS-2660]
7.5 min
  furin cleavage Z-score: -1.21 (inactive)
15 min
  furin cleavage Z-score: -0.546 (inactive)
30 min
  furin cleavage Z-score: 0.262 (inactive)

## CARERRNAIRAGNASASA [FS-3219]
7.5 min
  furin cleavage Z-score: 3.48
15 min
  furin cleavage Z-score: 4.37 (active)
30 min
  furin cleavage Z-score: 4.64 (active)

## CAAGCAWYELAGNASASA [HC922]
7.5 min
  furin cleavage Z-score: -0.796 (inactive)
15 min
  furin cleavage Z-score: -1.42 (inactive)
30 min
  furin cleavage Z-score: -1.58 (inactive)

## CAKEMEECSQAGNASASA [HC1794]
7.5 min
  furin cleavage Z-score: 0.752 (inactive)
15 min
  furin cleavage Z-score: 0.717 (inactive)
30 min
  furin cleavage Z-score: 0.689 (inactive)

## CAEVPCHRPLAGNASASA [HC2405]
7.5 min
  furin cleavage Z-score: 0.138 (inactive)
15 min
  furin cleavage Z-score: -0.494 (inactive)
30 min
  furin cleavage Z-score: 0.866 (inactive)

## CAREQRDICEAGNASASA [FS-2658]
7.5 min
  furin cleavage Z-score: 0.169 (inactive)
15 min
  furin cleavage Z-score: 0.317 (inactive)
30 min
  furin cleavage Z-score: 0.297 (inactive)

## CAREQRDVERAGNASASA [FS-2485]
7.5 min
  furin cleavage Z-score: 1.98
15 min
  furin cleavage Z-score: 3.86 (active)
30 min
  furin cleavage Z-score: 2.52

## CAREQRSNGLAGNASASA [FS-3245]
7.5 min
  furin cleavage Z-score: -0.772 (inactive)
15 min
  furin cleavage Z-score: 0.724 (inactive)
30 min
  furin cleavage Z-score: 1.43

## CAKVIRHKRQAGNASASA [FS-681]
7.5 min
  furin cleavage Z-score: 12.7 (active)
15 min
  furin cleavage Z-score: 12.4 (active)
30 min
  furin cleavage Z-score: 9.91 (active)

## CASIERVKRQAGNASASA [FS-961]
7.5 min
  furin cleavage Z-score: 10.9 (active)
15 min
  furin cleavage Z-score: 11.9 (active)
30 min
  furin cleavage Z-score: 7.3 (active)

## CAKVTFDRLQAGNASASA [HC1396]
7.5 min
  furin cleavage Z-score: -1.13 (inactive)
15 min
  furin cleavage Z-score: -0.299 (inactive)
30 min
  furin cleavage Z-score: -2.04 (inactive)

## CASVERIKRQAGNASASA [FS-303]
7.5 min
  furin cleavage Z-score: 12.4 (active)
15 min
  furin cleavage Z-score: 11.8 (active)
30 min
  furin cleavage Z-score: 10.6 (active)

## CAKVIDTLTCAGNASASA [HC221]
7.5 min
  furin cleavage Z-score: -1.35 (inactive)
15 min
  furin cleavage Z-score: -0.249 (inactive)
30 min
  furin cleavage Z-score: -0.555 (inactive)

## CADVCCSMSYAGNASASA [HC1991]
7.5 min
  furin cleavage Z-score: -0.0698 (inactive)
15 min
  furin cleavage Z-score: -0.573 (inactive)
30 min
  furin cleavage Z-score: 1.23

## CATTDCSGSWAGNASASA [HC1871]
7.5 min
  furin cleavage Z-score: -0.934 (inactive)
15 min
  furin cleavage Z-score: -0.299 (inactive)
30 min
  furin cleavage Z-score: -0.368 (inactive)

## CAEWTTPCSGAGNASASA [HC1968]
7.5 min
  furin cleavage Z-score: -0.833 (inactive)
15 min
  furin cleavage Z-score: -0.0659 (inactive)
30 min
  furin cleavage Z-score: 0.694 (inactive)

## CAVVCVSMSYAGNASASA [HC83]
7.5 min
  furin cleavage Z-score: 0.357 (inactive)
15 min
  furin cleavage Z-score: 0.79 (inactive)
30 min
  furin cleavage Z-score: -0.758 (inactive)

## CARNHRDAGAAGNASASA [FS-1756]
7.5 min
  furin cleavage Z-score: 1.3
15 min
  furin cleavage Z-score: 0.109 (inactive)
30 min
  furin cleavage Z-score: 0.263 (inactive)

## CARTKREAGAAGNASASA [FS-2189]
7.5 min
  furin cleavage Z-score: 10.6 (active)
15 min
  furin cleavage Z-score: 10.5 (active)
30 min
  furin cleavage Z-score: 7.02 (active)

## CARRKRSAALAGNASASA [FS-2371]
7.5 min
  furin cleavage Z-score: 10.8 (active)
15 min
  furin cleavage Z-score: 11.7 (active)
30 min
  furin cleavage Z-score: 9.76 (active)

## CARRKRSAGAAGNASASA [FS-1779]
7.5 min
  furin cleavage Z-score: 11.3 (active)
15 min
  furin cleavage Z-score: 10.7 (active)
30 min
  furin cleavage Z-score: 8.77 (active)

## CARKNRPAGAAGNASASA [FS-1729]
7.5 min
  furin cleavage Z-score: -0.275 (inactive)
15 min
  furin cleavage Z-score: -0.752 (inactive)
30 min
  furin cleavage Z-score: -0.0808 (inactive)

## CARRGRSGGAAGNASASA [FS-2227]
7.5 min
  furin cleavage Z-score: -0.325 (inactive)
15 min
  furin cleavage Z-score: -0.173 (inactive)
30 min
  furin cleavage Z-score: -0.877 (inactive)

## CASTPCSAALAGNASASA [HC2543]
7.5 min
  furin cleavage Z-score: -1.2 (inactive)
15 min
  furin cleavage Z-score: -0.501 (inactive)
30 min
  furin cleavage Z-score: 0.383 (inactive)

## CARAQRSAGAAGNASASA [FS-1994]
7.5 min
  furin cleavage Z-score: 0.322 (inactive)
15 min
  furin cleavage Z-score: 0.0646 (inactive)
30 min
  furin cleavage Z-score: 1.56

## CARRKRKGSDAGNASASA [FS-2451]
7.5 min
  furin cleavage Z-score: 0.854 (inactive)
15 min
  furin cleavage Z-score: 2.01
30 min
  furin cleavage Z-score: 1.02

## CARRKRHDIAAGNASASA [FS-3053]
7.5 min
  furin cleavage Z-score: 9.56 (active)
15 min
  furin cleavage Z-score: 8.72 (active)
30 min
  furin cleavage Z-score: 8.78 (active)
